PubChem BioAssay (EPA / NIEHS)
Records with an inconclusive call do not appear. Active and inactive are the calls of the source. The calls were made as follows: active = hit-call score of the fitted dose curve at least 0.9, where 1 is the maximum; inconclusive = response in the unintended direction; inactive = score below 0.9.

Key:
[1] = molecular target: Cellular tumor antigen p53 (Homo sapiens) (UniProt P04637); assay: TOX21_p53_BLA_p2_ratio: Tox21 HCT-116 p53 Agonism Beta-lactamase Assay, Ratio, Phase 2 (AID 2283592)
Sequence of Cellular tumor antigen p53 (Homo sapiens) (P04637 whole entry, looked up): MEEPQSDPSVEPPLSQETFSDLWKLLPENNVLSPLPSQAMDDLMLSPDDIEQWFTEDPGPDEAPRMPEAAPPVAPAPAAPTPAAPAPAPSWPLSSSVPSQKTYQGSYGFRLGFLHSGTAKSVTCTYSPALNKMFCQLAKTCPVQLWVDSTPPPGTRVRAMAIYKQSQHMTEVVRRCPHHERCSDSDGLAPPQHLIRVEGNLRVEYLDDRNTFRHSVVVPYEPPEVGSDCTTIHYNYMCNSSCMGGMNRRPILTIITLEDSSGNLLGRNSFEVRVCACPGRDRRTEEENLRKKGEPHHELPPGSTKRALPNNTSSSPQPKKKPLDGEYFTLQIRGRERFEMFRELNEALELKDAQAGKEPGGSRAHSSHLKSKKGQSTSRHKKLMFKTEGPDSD
Outline: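 In this cell-based reporter format, HCT116 cells were dosed with chemicals delivered from DMSO by 217-fold dilution and incubated 16 h at 37C. Emission at 460 and 530 nm after 2 h CCF4-AM loading provided the ratio, fitted upward versus DMSO.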

[2] = TOX21_p53_BLA_p3_viability: Viability Assessment in the Tox21 HCT-116 p53 Agonism Beta-lactamase Assay, Phase 3 (AID 2283593);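 also: cells exposed to compound for 16 h before reading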
Outline: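 HCT116 cells, 4000/well, dosed 5 h after plating by pin transfer (217-fold dilution from DMSO stock) and incubated 16 h at 37C, 5% CO2. Viability read as ATP luminescence with CellTiter-Glo after 30 min at room temperature.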

[3] = molecular target: Cellular tumor antigen p53 (Homo sapiens) (UniProt P04637); assay: TOX21_p53_BLA_p3_ratio: Tox21 HCT-116 p53 Agonism Beta-lactamase Assay, Ratio, Phase 3 (AID 2283596)
Outline: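 HCT116 p53-bla cells (4000/well) given compound in DMSO (217-fold dilution) after 5 h, incubated 16 h at 37C. CCF4-AM substrate 2 h at room temperature; 460/530 nm emission ratio, gain fitted against DMSO.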

[4] = TOX21_p53_BLA_p4_viability: Viability Assessment in the Tox21 HCT-116 p53 Agonism Beta-lactamase Assay, Phase 4 (AID 2283597);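 also: hits lower the luminescence signal meaning cytotoxicity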
Outline: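 We seeded HCT116 p53 reporter cells at 4000/well and waited 5 h. We then added compounds in DMSO at a 217-fold dilution and incubated for 16 h. Viability was read as CellTiter-Glo luminescence after 30 min at RT.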

[5] = TOX21_p53_BLA_p5_viability: Viability Assessment in the Tox21 HCT-116 p53 Agonism Beta-lactamase Assay, Phase 5 (AID 2283600)
Outline: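 Compounds, pinned from DMSO at 217-fold dilution, were left on the cells for 16 h. The viability endpoint was ATP content measured by CellTiter-Glo luminescence, where falling signal reflects cytotoxicity.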

[6] = molecular target: Cellular tumor antigen p53 (Homo sapiens) (UniProt P04637); assay: TOX21_p53_BLA_p4_ratio: Tox21 HCT-116 p53 Agonism Beta-lactamase Assay, Ratio, Phase 4 (AID 2283601)
Outline: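 HCT-116 p53 beta-lactamase reporter cells (4000/well) preincubated 5 h, then compound (217-fold dilution of DMSO stock) for 16 h at 37C. CCF4-AM substrate added 2 h at room temperature; 460/530 nm emission ratio fitted upward versus DMSO.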

[7] = molecular target: Cellular tumor antigen p53 (Homo sapiens) (UniProt P04637); assay: TOX21_p53_BLA_p5_ratio: Tox21 HCT-116 p53 Agonism Beta-lactamase Assay, Ratio, Phase 5 (AID 2283599)
Outline: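 HCT-116 p53-bla cells (4000/well) plated 5 h, dosed with compound (217-fold DMSO dilution) for 16 h at 37 C; CCF4-AM substrate 2 h at room temperature. Activity is the 460/530 nm emission ratio (405 nm excitation), fitted in gain-of-signal direction versus DMSO.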

Measured: outcome

O=S(O)(O)=S
not listed: [7]
inactive: all other assays above

C=COCC(C)C
inactive: [1] | [2] | [3] | [7]

O=C(O)Cc1ccc(CCNS(=O)(=O)c2ccc(Cl)cc2)cc1
not listed: [7]
inactive: all other assays above

CC(C)(O)CCCC1=CCC(C=O)CC1 (configuration not stated)
not listed: [6] | [7]
inactive: all other assays above

O=S(O)CO
not listed: [5]
inactive: all other assays above

O=C(O)Cc1ccc(Cl)cc1Cl
not listed: [6] | [7]
inactive: all other assays above

CCOc1cc(CC(=O)N[C@@H](CC(C)C)c2ccccc2N2CCCCC2)ccc1C(=O)O
not listed: [5] | [7]
inactive: all other assays above
